Inconclusive results are not listed. A number with no mark means an inactive call. Calls follow the shape of the dose curve; as a rule, active = well fitted inhibition curve with a large enough effect in the repeat runs; inconclusive = weak or mixed curves, or effect the other way; inactive = no such curve, though single readings can be large or run the other way.
% is scaled to controls: 0 for no effect and ±100 for the full control effect.

Sequence of Nuclear receptor subfamily 1 group I member 3 (Homo sapiens) (Q14994 whole entry, looked up): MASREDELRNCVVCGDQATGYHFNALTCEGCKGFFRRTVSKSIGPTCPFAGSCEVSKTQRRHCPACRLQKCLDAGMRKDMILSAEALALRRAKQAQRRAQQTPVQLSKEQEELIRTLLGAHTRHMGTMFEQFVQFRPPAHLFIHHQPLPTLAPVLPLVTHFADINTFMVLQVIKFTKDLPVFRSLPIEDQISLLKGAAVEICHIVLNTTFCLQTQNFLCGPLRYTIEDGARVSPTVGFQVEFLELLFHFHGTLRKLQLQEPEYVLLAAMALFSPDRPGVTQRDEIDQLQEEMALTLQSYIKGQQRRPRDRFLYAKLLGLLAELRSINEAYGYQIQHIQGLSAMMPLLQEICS

The test concerns the target Nuclear receptor subfamily 1 group I member 3 (Homo sapiens) (UniProt Q14994). Put plainly: qHTS assay to identify small molecule antagonists of the constitutive androstane receptor (CAR) signaling pathway (AID 1224838).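 Also: HepG2 cells stably expressing hCAR with CYP2B6 luciferase reporter stimulated by CITCO; nearly all actives have a fitted effect of over 40% in size.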 As to conditions: HepG2-CYP2B6-hCAR luciferase, CITCO-stimulated, 24 h; series mostly up to 92.4 µM; activity, negative = inhibition: at the top concentration. The source says: U.S. Tox21 Program National Center for Advancing Translational Sciences [NCATS] NIH Chemical Genomics Center [NCGC] U.S. Environmental Protection Agency [EPA] National Institutes of Environmental Health Sciences [NIEHS] National Toxicology Program [NTP] U.S. Food and Drug Administration [FDA] Tox21 Assay Overview: The constitutive androstane receptor (CAR) is a nuclear receptor which regulates multiple drug metabolizing enzymes (DMEs) and transporters. Activating CAR will generally increase the transcription and subsequent translation of CYP2B6 and CYP3A4. These two DMEs represent about 50% of the drug metabolizing potential in the body. When CAR is deactivated, the metabolizing potential in the body will decrease, subsequently increasing the toxicity in the body or lowering the therapeutic potential of a pro-drug. Recently, there have also been studies performed indicating CARs role in energy metabolism and cancer therapy. Therefore, inhibiting CARs activity could have a potential effect on diabetes and cancer. Identifying environmental toxins and compounds which modulate CAR, through the use of the Tox21 10K compound collection, will be an important step in determining the toxicity and potential therapeutic effects these factors will have on the human body.
Tox21 Assay Protocol Summary: A double-stable (hCAR and CYP2B6-2.2kb) transfected cell line, derived from human hepatoma (HepG2) cells, was utilized for the duration of the quantitative high-throughput screens. The HepG2-CYP2B6-hCAR cells suspended in DMEM culture medium supplemented with 10% FBS, 5 ug/mL blasticidin, 0.5 mg/mL geneticin, 100 U/mL penicillin and 100 ug/mL streptomycin were dispensed at 2500 cells/4 uL/well in 1536-well white solid bottom plates using a Multidrop Combi. After the assay plates were incubated at 37 C/5% CO2 for 4 hrs, 23 nL of compounds at 15 concentrations (from 5-48 columns) or positive control (from 1 to 4 columns) were transferred to the assay plates using a Pintool station. One uL of CITCO, was added using a Flying Reagent Dispenser to generate a final concentration of 50 nM CITCO inside each well. After a 24 hr incubation period at 37 C/5% CO2, four uL of ONE-Glo reagent was added into the assay plates using a Flying Reagent Dispenser. After a 30 min incubation period at room temperature, the luminescence intensity in the assay plates was measured using a ViewLux plate reader.
In the case of `N[C@@H](CCC(=O)Nc1ccc([N+](=O)[O-])cc1)C(=O)O`, the “activity, negative = inhibition” value was 35.8%.

Regarding `Cc1cc2cc3c(C)cc(=O)oc3c(C)c2o1`, the “activity, negative = inhibition” value was 129% [at 42.5 µM].

For the compound `CC(C)CCCC(C)(C)O`, the “activity, negative = inhibition” value was 21.5%.

Turning to `CCCCNC1CC(C)(C)NC(C)(C)C1`, the “activity, negative = inhibition” value is -8.7%.

`CCCC/C=C\CCCCCCCCCC=O`: the “activity, negative = inhibition” value was -18.4%.

As for `Cc1cc(Cl)c(C)cc1Cl`, the “activity, negative = inhibition” value is 11.7%.

Consider `CC(C)N(c1ccccc1)C(C)C`, for which the “activity, negative = inhibition” value was -6.25%.

On to `Cc1cccc(C)c1OCC(C)N` (stereo not given), for which the “activity, negative = inhibition” value was 9.68% [at 42.5 µM].

For the compound `Nc1cccc(O)c1`, the “activity, negative = inhibition” value is 58.9%.

With `CC(=O)c1sc(C)nc1C`, the “activity, negative = inhibition” value was -0.445%.

Turning to `C=C(C)C(=O)OCc1ccccc1`, the “activity, negative = inhibition” value is -3.86%.

For `Nc1ccc(S(=O)(=O)Nc2ccc(Cl)nn2)cc1`, the “activity, negative = inhibition” value is 4.45% [at 42.5 µM].

In the case of `NS(=O)(=O)c1cc2c(cc1Cl)CN(C1CCCCC1)C2=O`, the “activity, negative = inhibition” value was 47.5% [at 42.5 µM].

With `COc1cc(C(=S)N2CCOCC2)cc(OC)c1OC`, the “activity, negative = inhibition” value is -7.32% [at 42.5 µM].

In the case of `O=C(O)Cc1cn(-c2ccccc2)nc1-c1ccc(Cl)cc1`, the “activity, negative = inhibition” value is 28% [at 42.5 µM].

Consider `CC/C=C\CC1=C(C)CCC1=O`, for which the “activity, negative = inhibition” value is 34%.

Turning to `CC(C)NCC(O)COc1cccc2[nH]ccc12` (stereo not given), the “activity, negative = inhibition” value is 14.9% [at 42.5 µM].

Consider `Cc1ccsc1/C=C/C1=NCCCN1C`, for which the “activity, negative = inhibition” value is 11.4% [at 42.5 µM].

Take `CCOC(=O)[C@H](CCc1ccccc1)N[C@@H](C)C(=O)N1C(=O)N(C)C[C@H]1C(=O)O`: the “activity, negative = inhibition” value was 23% [at 42.5 µM].

On to `COc1nccnc1NS(=O)(=O)c1ccc(N)cc1`, for which the “activity, negative = inhibition” value is 4.79% [at 42.5 µM].

In the case of `COCCOCCOCCOCCO`, the “activity, negative = inhibition” value is -11.5%.

In the case of `CN(C)c1ccc(C=O)cc1`, the “activity, negative = inhibition” value was 37.3%.

Consider `CCCCCCCCOS(=O)(=O)O`, for which the “activity, negative = inhibition” value was -15.8%.

On to `CC(CO)c1ccccc1` (stereo not given), for which the “activity, negative = inhibition” value was -10.7%.

As for `NS(=O)(=O)c1ccc(NC(=O)CCC(=O)O)cc1`, the “activity, negative = inhibition” value was -20.5% [at 42.5 µM].

`C=Cc1ccccn1`: the “activity, negative = inhibition” value is -7.87%.

In the case of `N[C@@H](COP(=O)(O)O)C(=O)O`, the activity, negative = inhibition was 2.8% [at 19 µM].

`CN(C)CCOCCO`: the “activity, negative = inhibition” value was 14.1%.

For `CN(C)C(=O)CNC(=O)Cc1ccccc1`, the “activity, negative = inhibition” value was -7.67% [at 42.5 µM].

`C=CCCCCCCCCCCCC`: the “activity, negative = inhibition” value is -4.56%.

For the compound `CCc1ccc(C=O)cc1`, the “activity, negative = inhibition” value is 2.38%.

Turning to `CC1(C)S[C@@H]2[C@H](N=CN3CCCCCC3)C(=O)N2[C@H]1C(=O)O`, the “activity, negative = inhibition” value was -6.09% [at 42.5 µM].

In the case of `COP(=O)(OC)OC(c1ccc(Cl)cc1)P(=O)(OC)OC` (stereo not given), the “activity, negative = inhibition” value is 15.7% [at 42.5 µM].

Regarding `COC(=O)CCCCCCCC(=O)OC`, the “activity, negative = inhibition” value was 9.23%.

On to `CCN1CCc2nc(N)oc2CC1`, for which the “activity, negative = inhibition” value was -3.49% [at 42.5 µM].

Consider `CC(C)(C)OC(=O)c1ccc(O)cc1`, for which the “activity, negative = inhibition” value is 126%.

In the case of `CCCCCCCCC1CCC(=O)O1` (stereo not given), the “activity, negative = inhibition” value is 78.4%.

Turning to `CO[C@@H]1[C@@H](OC(N)=O)[C@@H](O)[C@H](Oc2ccc3c(O)c(NC(=O)c4ccc(O)c(CC=C(C)C)c4)c(=O)oc3c2C)OC1(C)C`, the “activity, negative = inhibition” value is 42.6% [at 42.5 µM].

For the compound `CCCC/C=C/C=C\C=O`, the “activity, negative = inhibition” value was 0.958%.

Take `Cc1c(I)c(=O)n(-c2ccccc2)n1C`: the “activity, negative = inhibition” value is 1.24% [at 42.5 µM].

Values taken from PubChem BioAssay (Tox21).
